{"source": "PubChem BioAssay AID588726", "about": "(The Scripps Research Institute Molecular Screening Center, 2011)", "note": "In all, about 360,000 compounds went through this assay and about 8,200 (2.3%) were called active. Cut-off read from the data, not from the text of the source: active = inhibition above about 27%; inactive = the rest. The entries come from a sample that favours actives as a whole.", "data": [{"biological_target": "Fructose-bisphosphate aldolase (Mycobacterium tuberculosis (strain ATCC 25618 / H37Rv)) (UniProt P9WQA3)", "sequence (P9WQA3 whole entry, looked up)": "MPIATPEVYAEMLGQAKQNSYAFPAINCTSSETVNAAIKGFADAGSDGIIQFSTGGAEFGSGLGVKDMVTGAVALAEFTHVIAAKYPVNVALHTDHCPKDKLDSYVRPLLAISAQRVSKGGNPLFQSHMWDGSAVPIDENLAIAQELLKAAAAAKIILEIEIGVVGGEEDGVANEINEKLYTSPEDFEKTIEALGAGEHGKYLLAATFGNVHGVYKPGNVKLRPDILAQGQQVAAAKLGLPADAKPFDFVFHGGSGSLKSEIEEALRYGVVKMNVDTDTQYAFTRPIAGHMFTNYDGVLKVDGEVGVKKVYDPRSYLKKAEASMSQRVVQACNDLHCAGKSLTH", "experiment": "M. tuberculosis aldolase activity blockers – biochemical, fluorescence, strain H37Rv, primary screen (AID 588726);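 note: 0% = vehicle and 100% = reference inhibitor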", "conditions": "purified M. tuberculosis FBA, fluorescence read-out, at 1 µM, stronger effect = higher value", "values": [{"smiles": "CCOc1ccc(C2C(C#N)=C(N)N(N(C)C)C3=C2C(=O)CCC3)cc1", "note": "(stereo not drawn)", "inhibition": "-0.23% (inactive)"}, {"smiles": "Cn1ncc(N2CCN(S(=O)(=O)c3ccc(Br)cc3)CC2)c(Cl)c1=O", "inhibition": "-2.21% (inactive)"}, {"smiles": "CCN(CC)C(=O)Oc1ccc(NC(=O)N2CCOCC2)cc1", "inhibition": "-0.07% (inactive)"}, {"smiles": "CC(=O)Nc1ccc2nc(NC(=O)CS(=O)(=O)c3ccc(F)cc3)sc2c1", "inhibition": "1.63% (inactive)"}, {"smiles": "COc1ccc(-n2cnc3cc(NCc4ccco4)ccc32)cc1", "inhibition": "-1.49% (inactive)"}, {"smiles": "COCCCNC(=S)NCCNc1nc2cc(C)c(C)cc2cc1C#N", "inhibition": "27.3% (active)"}, {"smiles": "CC(=O)c1ccc(NC(=O)CSc2nc3ccccc3c(=O)n2CCCN2CCOCC2)cc1", "inhibition": "-0.35% (inactive)"}, {"smiles": "CCNC(=O)CN(c1ccc(C)cc1)S(=O)(=O)c1ccc(SC)cc1", "inhibition": "-1.29% (inactive)"}, {"smiles": "FC(F)(F)c1ccc(-c2cccc3c2C2CC3CCN2Cc2ccccc2)cc1", "note": "(stereo not drawn)", "inhibition": "4.42% (inactive)"}, {"smiles": "CCOc1cc(C2C(C(=O)OC)=CN(C3CCCC3)C=C2C(=O)OC)cc(Br)c1O", "inhibition": "9.72% (inactive)"}, {"smiles": "CCOC(=O)c1ccc(-c2ccc3ncnc(N(C)Cc4sccc4C)c3c2)o1", "inhibition": "171% (active)"}, {"smiles": "COc1cccc(NS(=O)(=O)c2ccc(-c3coc(C)n3)cc2)c1", "inhibition": "-2.5% (inactive)"}, {"smiles": "O=C(NCc1cccs1)c1cc(-c2ccccn2)nc2ccc(Br)cc12", "inhibition": "1.48% (inactive)"}, {"smiles": "O=C(NCCN1CCOCC1)c1ccc2c(c1)N(Cc1ccc(Cl)cc1)CCS2", "inhibition": "32.2% (active)"}, {"smiles": "COc1ccc(C2CC(=O)NC(=O)C2)cc1", "inhibition": "0.31% (inactive)"}, {"smiles": "CN(CC(=O)Nc1ccccc1C(F)(F)F)C(=O)Cc1ccccc1F", "inhibition": "-1.8% (inactive)"}, {"smiles": "Cc1ccc(CCNC(=O)c2ccc3nc4ccccc4c(=O)n3c2)cc1", "inhibition": "12.9% (inactive)"}, {"smiles": "O=C(CN1CCN(S(=O)(=O)c2ccc(F)cc2)CC1)NC1CC1", "inhibition": "0.31% (inactive)"}, {"smiles": "CCOc1ccc2nc(NCCNC(=O)C(C)(C)C)c(C)cc2c1", "inhibition": "26.1% (inactive)"}, {"smiles": "CCOC(=O)[C@H]1[C@H]2COc3cc(OC)ccc3[C@@H]2N2C(=O)CN(Cc3ccc(Cl)cc3)C(=O)[C@@]12C", "inhibition": "-3.3% (inactive)"}, {"smiles": "O=C1[C@@H](c2ccccc2)[C@@H](c2ccccc2)N1c1cccnc1", "inhibition": "4.74% (inactive)"}, {"smiles": "O=[N+]([O-])c1cccc(/C=N/Nc2ncc(Br)cn2)c1", "inhibition": "144% (active)"}, {"smiles": "O=C1N[C@@H](Cc2ccccc2)C(=O)N2[C@@H]3N(S(=O)(=O)c4ccc(F)cc4)c4ccccc4[C@]3(Br)C[C@@H]12", "inhibition": "-1.67% (inactive)"}, {"smiles": "CCc1ccc(Nc2ncc3c(n2)CC(c2ccco2)CC3=O)cc1", "note": "(stereo not drawn)", "inhibition": "8.11% (inactive)"}, {"smiles": "Brc1cnc(N2CCCC2)nc1N1CCCCC1", "inhibition": "4.23% (inactive)"}, {"smiles": "CCCCCCN1C[C@H](O)[C@@H](n2cc(C3CC3)nn2)C[C@@H]1c1ccc(Cl)cc1", "inhibition": "0.57% (inactive)"}, {"smiles": "Cc1cc(NCc2ccco2)n2c(nc3ccccc32)c1C#N", "inhibition": "162% (active)"}, {"smiles": "O=C(Cc1ccc(F)cc1)NC1CCCC1", "inhibition": "-0.93% (inactive)"}]}]}
